Test [1] can be described thus: AP1 Signaling Pathway (AID 357). Note: % is set by controls: 0 for no effect and ±100 for the full control effect. Particulars: ME-180 AP-1-bla reporter, EGF-induced, beta-lactamase ratio, 5 h; at 17.2 µM (top of the series) unless noted. In outline: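 AP-1-bla ME-180 cells with beta-lactamase reporter under AP-1 response element, stimulated with EC50 EGF; compounds titrated, 5 hours at 37 degrees Celsius. CCF4 read at 460/530 nm ratio; positive and negative modulators judged by AC50.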

Test [2] is described as follows: NFAT Signaling Pathway (AID 444).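 Note: carbachol stimulus at about its EC50 of 1 µM final; % is set by controls: 0 for no effect and ±100 for the full control effect.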 Particulars: Jurkat NFAT-bla M1, carbachol, beta-lactamase ratio, 5 h; at 17.2 µM (top of the series) unless noted. In outline: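 Read-out: CCF4 FRET ratio (460 nm/530 nm) after 1 h RT dye loading, used for %activity and AC50 from titration series. Cells: Jurkat NFAT-β-lactamase/M1 line, treated with compound plus 1 uM carbachol for 5 h, 37 °C.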

Test [3] can be described thus: Stat Signaling Pathway (AID 446).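 Note: ME-180 cervical cancer cells given 40 pM IL-6 alongside compound; SIE-controlled beta-lactamase reporter measured as 460/530 nm FRET emission ratio; % is set by controls: 0 for no effect and ±100 for the full control effect.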 The conditions noted are these: ME-180 (cervical carcinoma) SIE beta-lactamase reporter, IL-6 stimulated, 5 h; at 17.2 µM (top of the series) unless noted. Summed up: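 FRET read-out (405 nm excitation, 460/530 nm emission) of a beta-lactamase reporter under a STAT-inducible element in ME-180 cervical carcinoma cells. Cells with compound receive 40 pM IL-6 for 5 h. Values are normalised to AC90 stimulation and AC90 JAK-inhibitor controls.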

Test [4] deals with Glucocorticoid receptor (Homo sapiens) (UniProt P04150). Nature of the test: GR-GFP Redistribution (AID 450;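 active = compounds whose dose series gives a full or clear partial fitted curve of increased nuclear translocation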; note: potency is the fitted concentration of half-maximal effect). Particulars: U2OS GR-GFP nuclear translocation, laser cytometry, 2 h.
Chain of Glucocorticoid receptor (Homo sapiens) (P04150 whole entry, looked up): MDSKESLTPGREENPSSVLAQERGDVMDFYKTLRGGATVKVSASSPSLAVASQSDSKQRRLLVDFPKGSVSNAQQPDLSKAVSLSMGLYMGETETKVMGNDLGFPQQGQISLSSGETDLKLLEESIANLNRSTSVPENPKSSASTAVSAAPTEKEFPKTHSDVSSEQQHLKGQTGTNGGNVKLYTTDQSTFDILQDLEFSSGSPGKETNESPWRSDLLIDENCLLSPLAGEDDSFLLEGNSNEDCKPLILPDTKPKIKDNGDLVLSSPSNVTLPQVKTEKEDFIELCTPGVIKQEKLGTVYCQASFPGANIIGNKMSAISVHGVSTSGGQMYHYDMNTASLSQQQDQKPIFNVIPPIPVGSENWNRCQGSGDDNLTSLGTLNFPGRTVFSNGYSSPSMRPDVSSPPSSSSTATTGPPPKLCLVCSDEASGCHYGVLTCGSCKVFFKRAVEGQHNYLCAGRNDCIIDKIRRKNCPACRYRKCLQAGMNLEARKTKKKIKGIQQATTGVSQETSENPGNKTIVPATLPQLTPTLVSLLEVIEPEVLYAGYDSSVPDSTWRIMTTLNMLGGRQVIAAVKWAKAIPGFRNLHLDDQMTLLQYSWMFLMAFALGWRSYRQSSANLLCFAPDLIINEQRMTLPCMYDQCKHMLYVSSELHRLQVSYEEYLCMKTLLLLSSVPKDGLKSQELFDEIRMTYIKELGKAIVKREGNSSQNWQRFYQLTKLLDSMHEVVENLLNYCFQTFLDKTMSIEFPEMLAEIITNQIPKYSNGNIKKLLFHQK
Test [5] shares this target. Nature of the test: GR-EFC Redistribution (AID 451; calls by dose curve; note: potency is the fitted concentration of half-maximal effect). Particulars: CHO-K1 GR-EFC translocation, beta-gal luminescence, 2 h. In outline:
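Translocation of GR-ED fusion to nuclear EA restores b-gal, read by luminescence after 1 h room-temperature detection. Engineered CHO-K1 biosensor cells, 1,000/well, exposed 2 h at 37 C to titrations up to 46 uM final.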

For test [6], the target named is Mitogen-activated protein kinase 10 (Mus musculus) (UniProt Q61831). Nature of the test: JNK3 AlphaScreen Assay (AID 530).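 Note: kinase came from lysate of stimulated human HepG2 cells; signal reports phosphorylation of biotinylated GST-cJun 1-79 at Ser73 with 10 µM ATP; % is set by controls: 0 for no effect and ±100 for the full control effect.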 Summed up: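 Kinase buffer: 20 mM Tris-HCl pH 7.6, 10 mM MgCl2, 1 mM DTT, 0.1 mM Na3VO4, 0.01% Tween-20; ATP 10 uM. Substrate biotin-GST-cJun(1-79), enzyme from activated HepG2 lysates. Detection by Ser73 phospho-antibody AlphaScreen.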
On the technique in general: In Alpha technology, singlet oxygen from a donor bead excites a nearby acceptor bead.

Test [7] addresses 3',5'-cyclic-AMP phosphodiesterase 4B (Homo sapiens) (UniProt Q07343). Nature of the test: qHTS Assay for Inhibitors of PDE-IV (AID 607; active = well fitted activation curve with a large enough effect in the main read-out, with a control signal flat, not every such curve was filed as active; note: % of control where 0% means no effect). Summed up: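 Cell-based read-out of cAMP via a modified cyclic nucleotide-gated channel and membrane potential dye (535/590 nm) in HEK293 cells expressing PDE4 endogenously. Compounds tested up to 22.9 uM final; 100 uM RO 20-1724 reference.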
(Quantitative high-throughput screening tests each substance at several concentrations.)

A short description of test [8]: Cell Viability - BJ (AID 421; calls by dose curve;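 note: potency is the fitted concentration of half-maximal effect; cells exposed to compound for 40 hours at 37 °C before readout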). Particulars: BJ fibroblast viability, qHTS. In outline:
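Cytotoxicity as drop in intracellular ATP (CellTiter-Glo, 20 min RT) after 40 hr compound exposure of BJ fibroblasts at 37 °C. Titrations scaled between DMSO and 100 uM tamoxifen, Hill-fitted for AC50.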

Test [9] can be described thus: Cell Viability - Hek293 (AID 427;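 active = compounds whose dose-response curve shows a full or clear partial loss of cell viability, called from curve shape rather than a numeric limit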;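 note: potency is the fitted concentration of half-maximal effect; cells exposed to compound for 40 hours at 37 °C before reading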). Particulars: qHTS. Summed up:
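Luminescent ATP content (CellTiter-Glo, 20 min at room temperature) was measured after a 40 hr, 37 °C compound exposure of HEK293 cells. AC50 values came from Hill-equation fits of qHTS concentration-response data normalized to DMSO and 100 uM tamoxifen.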

Test [10] can be described thus: Cell Viability - HepG2 (AID 433; calls by dose curve; note: potency is the fitted concentration of half-maximal effect). Particulars: qHTS. Summed up:
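Cytotoxicity is scored as loss of intracellular ATP in HepG2 cells exposed to compounds for 40 h. Concentration-response curves, normalized to DMSO and 100 uM tamoxifen, give AC50 values.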

Test [11] is described as follows: Cell Viability - SK-N-SH (AID 435; calls by dose curve; note: potency is the fitted concentration of half-maximal effect). The conditions noted are these: SK-N-SH neuroblastoma cell viability qHTS. In outline: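 Cells seeded at 1500 per well and incubated 5 hr at 37 °C. Compound added, then 40 hr at 37 °C. CellTiter-Glo added, 20 min at room temperature, luminescence read.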
Test [12] is described as follows: Cell Viability - N2a (AID 540; active = well fitted curve in the direction sought with a large enough effect; an effect the other way counts as inactive or inconclusive;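 note: plate controls were DMSO alone for no effect and tamoxifen control for full effect; nearly all actives have a fitted effect of over 45% in size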). The conditions noted are these: N2a mouse neuroblastoma cell viability; activity change, negative = cytotoxicity: at 92.2 µM (top of the series). Summed up:
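N2a mouse neuroblastoma, 1500 cells/well, 5 hr settle; compound 40 hr, 37 °C; CellTiter-Glo 20 min RT; luminescence; Hill-fit AC50.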

A short description of test [13]: Cell Viability - NIH 3T3 (AID 541; active = well fitted curve in the direction sought with a large enough effect; an effect the other way counts as inactive or inconclusive;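 note: plate controls were DMSO alone for no effect and tamoxifen positive control for full effect; nearly all actives have a fitted effect of over 25% in size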). Particulars: NIH 3T3 cell viability, qHTS; activity change, negative = cytotoxicity: at 92.2 µM (top of the series). Summed up:
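qHTS format; 40 hr compound exposure, 37 °C; CellTiter-Glo luminescence (cellular ATP) read-out after 20 min at RT. Decrease in ATP = cytotoxicity; AC50 from standard Hill fit.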

Test [14] is described as follows: Cell Viability - HUV-EC-C (AID 542; active = well fitted curve in the direction sought with a large enough effect; an effect the other way counts as inactive or inconclusive; note: % is set by controls: 0 for no effect and ±100 for the full control effect; nearly all actives have a fitted effect of over 35% in size). Summed up: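 Luminescent ATP read-out (CellTiter-Glo, 20 min room temperature) after 40 hr compound treatment of HUV-EC-C cells at 37 °C. Concentration-response data fitted with the standard Hill equation to give AC50; tamoxifen and doxorubicin served as positive controls.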
Test [15] in a line: Cell Viability - H-4-II-E (AID 543; active = well fitted curve in the direction sought with a large enough effect; an effect the other way counts as inactive or inconclusive; note: nearly all actives have a fitted effect of over 35% in size; note: potency is the fitted concentration of half-maximal effect). Summed up:
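qHTS, rat hepatoma H-4-II-E, 1500 cells/well; 40 hr compound exposure, 37 °C; CellTiter-Glo ATP luminescence after 20 min RT; AC50 by standard Hill fit.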

Test [16] can be described thus: Cell Viability - Mesenchymal (AID 546; active = well fitted curve in the direction sought with a large enough effect; an effect the other way counts as inactive or inconclusive;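 note: cells exposed to compound for 40 hours before reading; 0% = DMSO only and -100% = 100 µM tamoxifen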). Summed up: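 CellTiter-Glo luminescence (intracellular ATP, 20 min room temperature) after 40 hr compound exposure at 37 °C of 1000 glomerulus-derived human kidney mesenchymal cells/well; AC50 values obtained by fitting qHTS concentration-response data to the Hill equation.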
Test [17] is described as follows: Cellular Toxicity (caspase-3) HepG2 (AID 654; active = well fitted curve in the direction sought with a large enough effect; an effect the other way counts as inactive or inconclusive;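 note: cells exposed to compound for 16 hours before reading; 0% = DMSO alone and 100% = caspase signal from 100 µM tamoxifen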). Summed up: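 Luminescent Caspase-Glo 3/7 readout after 16 hr compound exposure of human hepatocellular carcinoma HepG2 cells at 37 °C; qHTS concentration-response, normalized DMSO = 0%, 100 uM tamoxifen = 100%; AC50 by standard Hill equation.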
Test [18] in a line: Cellular Toxicity (caspase-3) Jurkat (AID 655; active = well fitted curve in the direction sought with a large enough effect; an effect the other way counts as inactive or inconclusive;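 note: cells exposed to compound for 16 h at 37 °C before reading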). In outline:
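Caspase 3/7 activation is scored as increased luminescence in Jurkat cells cultured with compound for 16 hours in complete medium. AC50 values come from Hill fits of qHTS concentration-response data normalized to DMSO and 100 uM tamoxifen controls.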

Test [19] is described as follows: Cell Viability - Jurkat (AID 426;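 active = dose-dependent loss of cell ATP signal giving a full or clear fitted curve, ranked by lower potency value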;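 note: potency is the fitted concentration of half-maximal effect; cells exposed to compound for 40 hours at 37 °C before ATP read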). Particulars: qHTS. Summed up: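 Luminescent ATP read-out (CellTiter-Glo, 20 min at room temperature) after 40 hr compound exposure at 37 °C of Jurkat E6-1 cells, 5000/well. Decreased ATP taken as cytotoxicity; AC50 from standard Hill equation.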
A short description of test [20]: Cell Viability - Renal Proximal Tubule (AID 545; active = well fitted curve in the direction sought with a large enough effect; an effect the other way counts as inactive or inconclusive;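 note: 0% = DMSO only and -100% = 100 µM tamoxifen; nearly all actives have a fitted effect of over 40% in size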). Summed up: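 Cytotoxicity is scored as a concentration-dependent drop in cellular ATP in primary rat renal proximal tubule cells exposed for 40 hr. AC50 derives from Hill modelling.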

SMILES strings stand for the structures. “And” between values parts separate entries of the source, which are not always exact repeats. Equal entries are not always repeated. A number with no mark means an inactive call. Results filed as inconclusive are left out. The source made the active and inactive calls. Unless noted, calls come from the whole dose curve; as a rule, active = well fitted curve in either direction with a large enough effect (not every such curve was filed as active); inconclusive = small, poorly fitted or top-dose-only effect, or another doubt; inactive = flat fitted curve, though single readings scatter.

Chain of 3',5'-cyclic-AMP phosphodiesterase 4B (Homo sapiens) (Q07343 whole entry, looked up): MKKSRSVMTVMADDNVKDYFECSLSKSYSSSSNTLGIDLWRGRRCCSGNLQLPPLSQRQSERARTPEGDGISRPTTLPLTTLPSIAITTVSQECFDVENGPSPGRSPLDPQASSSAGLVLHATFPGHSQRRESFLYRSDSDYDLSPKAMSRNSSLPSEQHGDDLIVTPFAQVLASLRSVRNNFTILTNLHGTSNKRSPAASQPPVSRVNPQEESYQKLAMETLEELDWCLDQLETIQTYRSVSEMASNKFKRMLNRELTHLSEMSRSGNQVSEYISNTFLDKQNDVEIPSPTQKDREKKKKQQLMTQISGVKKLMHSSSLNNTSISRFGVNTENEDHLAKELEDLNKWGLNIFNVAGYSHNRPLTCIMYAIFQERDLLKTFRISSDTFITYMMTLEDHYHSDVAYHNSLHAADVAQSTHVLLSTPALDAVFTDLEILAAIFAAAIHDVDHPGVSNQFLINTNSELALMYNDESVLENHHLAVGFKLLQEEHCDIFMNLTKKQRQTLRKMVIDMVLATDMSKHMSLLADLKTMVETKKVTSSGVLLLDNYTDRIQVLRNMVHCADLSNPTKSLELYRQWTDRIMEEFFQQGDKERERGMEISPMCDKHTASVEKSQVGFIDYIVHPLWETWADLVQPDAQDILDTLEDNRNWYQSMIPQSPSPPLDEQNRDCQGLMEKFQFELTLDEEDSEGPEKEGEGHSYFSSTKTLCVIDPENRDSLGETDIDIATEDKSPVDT

In the case of `Cn1c(=O)c2c(ncn2CC(O)CO)n(C)c1=O` (centres undefined), the activity change, negative = inhibition in test [1] is 2.4%; in [2] it was 10.5%. For the same molecule, the activity, negative = inhibition in test [3] is 1.2%. Further, the Potency in [4] was greater than 20.6 µM.
For `CCCOc1ccc(C(=O)OCCN(CC)CC)cc1N`, the activity change, negative = inhibition is 5.39% in test [1] and -19.1% in [2]. For the same molecule, in test [3], the activity, negative = inhibition was 1.44%. The Potency in [4] and in [5] was greater than 20.6 µM in each case. In addition, the Potency result in [6] was “inactive”. Also, the call in [7] was inactive.
For the molecule `CC(=O)[C@H]1CC[C@H]2[C@@H]3CCC4=CC(=O)CC[C@]4(C)[C@H]3CC[C@]12C`, the activity change, negative = inhibition in test [1] was 1.43%; in test [2] it was -29.5%. For the same molecule, the Potency is greater than 92 µM in test [8]; 48.5 µM (active) in test [9]; greater than 92 µM in test [10]; greater than 92 µM in [11]; 39.8 µM (active) in test [15]. In test [3], the activity, negative = inhibition was 2.68%. The Potency entry in test [6], in [14], in test [16] and in test [17] was “inactive” each time. In addition, the activity change, negative = cytotoxicity was -96.5% (active) and -82.2% (active) in test [12]; -129% (active) in test [13]. Besides, in test [18], the molecule was called inactive.
As to `COc1ccccc1OCC(O)COC(N)=O` (centres undefined), the values for the activity change, negative = inhibition in [1] and in test [2] were 9.66% and -29.9%, respectively. For the same molecule, the activity, negative = inhibition in test [3] is 6.13%. The Potency in test [4] was greater than 20.6 µM.
Regarding `CCCCOc1ccc(CC(=O)NO)cc1`, the activity change, negative = inhibition in [1] is -22.1% and -10.8%; in test [2], -5.9% and 15%. Besides, the activity, negative = inhibition in test [3] was -9.96% and -7.15%. For the same molecule, the Potency in test [4] and in [5] was greater than 20.6 µM throughout. Moreover, in test [6], the Potency entry was “inactive”.
With `Cc1noc(NS(=O)(=O)c2ccc(N)cc2)c1C`, the activity change, negative = inhibition in [1] was 3.21% and 4.22%; in [2], -7.16% and 11.7%. Moreover, the Potency in test [8], in [19], in [9], in [10] and in test [11] was greater than 92 µM in each case. In test [3], the activity, negative = inhibition is 7.81% and 5.09%. The Potency entry in test [6], in test [12], in test [14], in test [15], in [20] and in test [16] was “inactive” throughout. For the same molecule, the Potency result in test [17] is “inactive”. Besides, in test [13], the activity change, negative = cytotoxicity was -8.82%. Further, the molecule was called inactive in test [7] and in test [18].

The values above are taken from PubChem BioAssay (NCATS).
